According to PubChem BioAssay AID1347426 (Functional Genomics Laboratory (NCATS/FGL), 2020):
Among all 31,000 sequences or so, about 1,400 (4.5%) were called active. The sample as a whole holds a higher share of actives than the screen did. Values without a mark were called inactive.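 How the source made its calls: active means median seed-adjusted z-score above 1 or below -1; inactive means the rest.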

Assay: Novel Modifiers of Survival Motor Neuron (SMN) Protein: Gene Identification via Genome-wide siRNA Screen;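 further: luminescence tracks full-length SMN protein made from the SMN2 reporter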
Details: HEK293T SMN2-luciferase reporter, siRNA knockdown, 72 h; actives lie on both sides
In short: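 Each of three siRNAs per gene is reverse-transfected (1 pmol) into reporter HEK293T cells whose luciferase output tracks SMN protein level. After 72 h culture, ONE-Glo luminescence is control-normalized, log10-transformed and MAD-standardized; Common Seed Analysis deprioritizes seed-driven hits.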

Which median seed-adjusted z-score does the source give for GGAGAUUCCAUAAGACAAUTT against ZNF114 here?
The median seed-adjusted z-score was -0.303.

For GCAUAUUAAGGAGACCUAUTT against HSD17B6, which median seed-adjusted z-score is on record?
The median seed-adjusted z-score was 0.573.

Which median seed-adjusted z-score does the source give for AAUGGAACCUGUAAGUGUATT against GCN5L2 here?
Its median seed-adjusted z-score is 0.013.

With GGACAACAGUCGGUCGAAUTT against ANP32C as the sequence, how does the median seed-adjusted z-score read?
Its median seed-adjusted z-score is -0.421.

Which median seed-adjusted z-score does the source give for GAAUCACCAUUUAAGUGCATT against PDE1C here?
The median seed-adjusted z-score was 0.157.

Which median seed-adjusted z-score does the source give for GGCUUCACCUAAAAACGUATT against BRCA2 here?
The median seed-adjusted z-score was 0.

For CGGUGGUGAAUGAAAGUCATT against FKBP14, which median seed-adjusted z-score is on record?
The median seed-adjusted z-score was -0.455.

With GGUUAUAACGGGACGAUUUTT against KIF5C as the sequence, how does the median seed-adjusted z-score read?
Its median seed-adjusted z-score is 0.283.

With GGCUUCUUGUCCAACCCUATT against CILP as the sequence, how does the median seed-adjusted z-score read?
The median seed-adjusted z-score was 0.0436.

Which median seed-adjusted z-score does the source give for CAGUAGUGUUGGUAGACCATT against HADH here?
The median seed-adjusted z-score was 1.11 (active).

With GAGACUUUCUACAAUACUATT against EIF4A2 as the sequence, how does the median seed-adjusted z-score read?
Its median seed-adjusted z-score is 0.

For CAAAAGGACAAAUCAACGATT against DDAH1, which median seed-adjusted z-score is on record?
The median seed-adjusted z-score was 0.138.

For CAUCCCAGAUCAAACUGUATT against TFAP2A, which median seed-adjusted z-score is on record?
The median seed-adjusted z-score was -0.384.

With CCAGUACGCUAUGGACGUATT against MDN1 as the sequence, how does the median seed-adjusted z-score read?
The median seed-adjusted z-score was 0.187.

Which median seed-adjusted z-score does the source give for GCAUCUGAAGACUCAGGCATT against TAZ here?
The median seed-adjusted z-score was 0.0549.

Which median seed-adjusted z-score does the source give for CGGUUCCUUUAUUACCAAATT against TNFRSF21 here?
Its median seed-adjusted z-score is 0.225.

With CUAUGGUAGCGACACUGCATT against LILRB1 as the sequence, how does the median seed-adjusted z-score read?
The median seed-adjusted z-score was 0.539.

With CCAAUUCUACAAAAGCAAATT against SRD5A3 as the sequence, how does the median seed-adjusted z-score read?
The median seed-adjusted z-score was -0.165.

Which median seed-adjusted z-score does the source give for CCAAUACAGUGGACAGUUATT against EMR1 here?
Its median seed-adjusted z-score is 0.255.

Which median seed-adjusted z-score does the source give for GGGCGAGCAUUUUCGAGAATT against USP7 here?
Its median seed-adjusted z-score is 0.105.

Which median seed-adjusted z-score does the source give for CCAAGAUUGUCACUCUGGATT against E2F7 here?
Its median seed-adjusted z-score is -0.0972.

Which median seed-adjusted z-score does the source give for AGACCACCUUCAUCCGACATT against EHD1 here?
The median seed-adjusted z-score was -0.616.

For GGACAUACACUGAGAGUCATT against PDLIM2, which median seed-adjusted z-score is on record?
The median seed-adjusted z-score was 0.267.

With CCAGCAAACUCAACCAACATT against KCNJ6 as the sequence, how does the median seed-adjusted z-score read?
The median seed-adjusted z-score was -1.6 (active).

With CAGUCUGCCGAAGAAGUAATT against CDC2L1 as the sequence, how does the median seed-adjusted z-score read?
Its median seed-adjusted z-score is -1.14 (active).

For GGACCAAGCCCUAAAGGAATT against 4-Sep, which median seed-adjusted z-score is on record?
The median seed-adjusted z-score was -0.0124.

Which median seed-adjusted z-score does the source give for GCAGAAUACCUGUUUCAAATT against TERF1 here?
The median seed-adjusted z-score was 0.0114.

For CUUUCUAGCAGUCACCAUATT against CIR, which median seed-adjusted z-score is on record?
The median seed-adjusted z-score was -0.197.

Which median seed-adjusted z-score does the source give for CGCAGAAGAUGUACCAGUUTT against CDH22 here?
The median seed-adjusted z-score was -0.57.

For CCUCCGUCCUGUUUAGGAATT against LCN2, which median seed-adjusted z-score is on record?
The median seed-adjusted z-score was 0.123.

For AGACCAUAACUACUCACUATT against KDELR3, which median seed-adjusted z-score is on record?
The median seed-adjusted z-score was 0.476.

Which median seed-adjusted z-score does the source give for GCACGUACUUGAUUCAGCATT against ZNF34 here?
The median seed-adjusted z-score was 0.0391.

Which median seed-adjusted z-score does the source give for GCUUGUUCCUUCAAUUAAATT against ZNF41 here?
Its median seed-adjusted z-score is 0.342.

With CGUUCAGUCCGUCACCCAATT against GATAD2A as the sequence, how does the median seed-adjusted z-score read?
Its median seed-adjusted z-score is -0.715.

Which median seed-adjusted z-score does the source give for GAGGUGAACUGGAAGCGAATT against MBOAT1 here?
The median seed-adjusted z-score was -1.22 (active).

With CGUCAUCCCUCAACAAGAATT against ATP2B2 as the sequence, how does the median seed-adjusted z-score read?
Its median seed-adjusted z-score is 1.37 (active).

With GUACGUUGUAUGUUAAACATT against SLC12A2 as the sequence, how does the median seed-adjusted z-score read?
Its median seed-adjusted z-score is -0.4.

Which median seed-adjusted z-score does the source give for GACCUUAUAUGUGCAAGGATT against ZNF8 here?
Its median seed-adjusted z-score is 0.97.

For AGGUCAACACGGAGCUCAATT against CHRM1, which median seed-adjusted z-score is on record?
Its median seed-adjusted z-score is 1.1 (active).

For GCAGGGCAGUAAUCCUCAUTT against DLX6, which median seed-adjusted z-score is on record?
The median seed-adjusted z-score was 0.0275.

Which median seed-adjusted z-score does the source give for GUCCGUUAACUAUCUGUUATT against GNAI3 here?
Its median seed-adjusted z-score is 0.0656.

Which median seed-adjusted z-score does the source give for GCCGGUAUGUGAAGGAGAATT against CLK3 here?
Its median seed-adjusted z-score is -1.11 (active).

For CAACGAAGAGGGCAUGUUUTT against MEOX2, which median seed-adjusted z-score is on record?
The median seed-adjusted z-score was 1.36 (active).

With AUAUCGCUGUGAUGCAAAATT against PLA2G12B as the sequence, how does the median seed-adjusted z-score read?
Its median seed-adjusted z-score is -0.162.

Which median seed-adjusted z-score does the source give for GGGCUAGAUCUGUAUCUUATT against TSC22D3 here?
The median seed-adjusted z-score was 0.0129.

Which median seed-adjusted z-score does the source give for CGGUGACUGUGAACGGCAATT against DNAJB8 here?
Its median seed-adjusted z-score is -1.09 (active).

With GGAUGAGGUCUUCACCAAATT against NENF as the sequence, how does the median seed-adjusted z-score read?
The median seed-adjusted z-score was -0.778.

For CUAUGCCCGUGGUCACUAUTT against TUBA4A, which median seed-adjusted z-score is on record?
The median seed-adjusted z-score was -0.594.

Which median seed-adjusted z-score does the source give for GGGCUGAUGUUAUCAACUUTT against CNTNAP2 here?
The median seed-adjusted z-score was -0.196.

With CACAGAUUCGAGAAAUUCATT against SF3B1 as the sequence, how does the median seed-adjusted z-score read?
Its median seed-adjusted z-score is -3.65 (active).

With CAAUCGAACGUAAACAACATT against ADD3 as the sequence, how does the median seed-adjusted z-score read?
The median seed-adjusted z-score was 0.0741.

Which median seed-adjusted z-score does the source give for GUAGCUCCGAGGUCUGAUATT against SMARCA4 here?
Its median seed-adjusted z-score is 0.223.

For GACACUUGCUUAGAAGUAATT against LRP12, which median seed-adjusted z-score is on record?
The median seed-adjusted z-score was 0.416.

With CAGUUGCAUUGGUUCCCAUTT against EZH1 as the sequence, how does the median seed-adjusted z-score read?
Its median seed-adjusted z-score is 0.268.

With GCAUCUACGAGUUCAUCAUTT against FOXG1 as the sequence, how does the median seed-adjusted z-score read?
The median seed-adjusted z-score was 0.749.

Which median seed-adjusted z-score does the source give for GGCCGCUGCUUGUUUGUCATT against SLC13A3 here?
The median seed-adjusted z-score was 0.0434.

Which median seed-adjusted z-score does the source give for GGAUCAAGACGUGAACGAUTT against CPSF6 here?
Its median seed-adjusted z-score is -2.38 (active).

With CAUAGAAGCGGAUACUUAUTT against GALM as the sequence, how does the median seed-adjusted z-score read?
The median seed-adjusted z-score was -0.111.

Which median seed-adjusted z-score does the source give for CGAACUGCUUUAUGACCUATT against KIF20A here?
Its median seed-adjusted z-score is 0.906.

For AGUUUGUCCUGAAGAAUUATT against PTPN23, which median seed-adjusted z-score is on record?
Its median seed-adjusted z-score is -0.0473.

Which median seed-adjusted z-score does the source give for GGAUAUCAAUCGAGUACAATT against PIK3R3 here?
Its median seed-adjusted z-score is -1.88 (active).

For GGAUACAAAGCACAUAACATT against UBE2D4, which median seed-adjusted z-score is on record?
Its median seed-adjusted z-score is 0.232.

For CAGUCUUACUGGGAACAAUTT against TGDS, which median seed-adjusted z-score is on record?
Its median seed-adjusted z-score is -0.196.

Which median seed-adjusted z-score does the source give for GACAAGACGUGGUCAAGAATT against BCL2L13 here?
The median seed-adjusted z-score was 0.311.

Which median seed-adjusted z-score does the source give for GGGAAUUUCUGACCUAGUATT against ABCD3 here?
The median seed-adjusted z-score was -0.24.

Which median seed-adjusted z-score does the source give for GUACAAUCGUUGACAAUGATT against PPEF1 here?
Its median seed-adjusted z-score is -0.58.

For CCACAUUGGUUACCACUAATT against ITGAV, which median seed-adjusted z-score is on record?
Its median seed-adjusted z-score is 1.17 (active).

With GGAACGAGAUUGUCAGAUUTT against POLR2B as the sequence, how does the median seed-adjusted z-score read?
The median seed-adjusted z-score was -4.81 (active).

Which median seed-adjusted z-score does the source give for CAAACUCUACAUCACCUUUTT against GPR32 here?
Its median seed-adjusted z-score is -1.2 (active).
